# Measurements published in PubChem BioAssay AID1159580 (chemical genetic matrix, 2015).
# Screen size: about 5,500 compounds; about 2,000 (36%) were called active. Inconclusive results (about 18%) are left out. Some of the results follow. Values without a mark were called inactive. Rule as the data show it: active = normalized growth mostly below about 0.91 (no sharp cut-off); inconclusive = no clear call, values can overlap the other calls; inactive = mostly above about 0.92. Where a SMILES comes first, the peptide text is derived from it. [ ]: non-standard residue; d: D form. Orn = NCCC[CH](N)C(=O)O
# Assay: chemical genetic growth profiling, strain panel (AID 1159580);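 also: tested at 20 µM; growth read once vehicle control cultures reached saturation at 30 °C; 1 = growth at the plate median or of vehicle wells; lower values mean less growth of the strain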
# Settings: growth OD
smiles,measurement,setting,value
CC(C)CC1NC(=O)C(CCCN)NC(=O)C(C(C)C)NC(=O)C2CCCN2C(=O)C(Cc2ccccc2)NC(=O)C(CC(C)C)NC(=O)C(CCCN)NC(=O)C(C(C)C)NC(=O)C2CCCN2C(=O)C(Cc2ccccc2)NC1=O (stereo unspecified) (cyclo(FPV[Orn]LFPV[Orn]L); configuration not given here),normalized growth,"S. cerevisiae deletion strains, locus YKL009W, strain mrt4, active compounds read low",1.4 [resistant] (active)
same,normalized growth,"S. cerevisiae deletion strains, locus YKL068W, active compounds read low",1.25 [resistant] (active)
same,normalized growth,"S. cerevisiae deletion strains, locus YKL085W, strain MDH1 (second series), active compounds read low",1.11 [resistant] (active)
same,normalized growth,"S. cerevisiae deletion strains, locus YKL085W, strain MDH1, active compounds read low",1.11 [resistant] (active)
same,normalized growth,"S. cerevisiae deletion strains, locus YKL160W, strain elf1, active compounds read low",1.02
same,normalized growth,"S. cerevisiae deletion strains, locus YKL190W, strain CNB1, active compounds read low",1.02
same,normalized growth,"S. cerevisiae deletion strains, locus YKR001C, strain vps1, active compounds read low",0.236 (active)
same,normalized growth,"S. cerevisiae deletion strains, locus YKR026C, strain gcn3, active compounds read low",1.04
same,normalized growth,"S. cerevisiae deletion strains, locus YKR091W, strain srl3, active compounds read low",1.02
same,normalized growth,"S. cerevisiae deletion strains, locus YLL001W, strain dnm1, active compounds read low",1.03
same,normalized growth,"S. cerevisiae deletion strains, locus YLL026W, active compounds read low",1.02
same,normalized growth,"S. cerevisiae deletion strains, locus YLL041C, strain sdh2, active compounds read low",1.02
same,normalized growth,"S. cerevisiae deletion strains, locus YLR027C, strain aat2, active compounds read low",1.01
same,normalized growth,"S. cerevisiae deletion strains, locus YLR039C, strain RIC1, active compounds read low",0.328 (active)
same,normalized growth,"S. cerevisiae deletion strains, locus YLR058C, strain SHM2, active compounds read low",1
same,normalized growth,"S. cerevisiae deletion strains, locus YLR102C, strain apc9, active compounds read low",1.01
same,normalized growth,"S. cerevisiae deletion strains, locus YLR113W, strain HOG1, active compounds read low",0.971
same,normalized growth,"S. cerevisiae deletion strains, locus YLR221C, strain rsa3, active compounds read low",1.04
same,normalized growth,"S. cerevisiae deletion strains, locus YLR258W, strain gsy2, active compounds read low",1.04
same,normalized growth,"S. cerevisiae deletion strains, locus YLR262C, strain YPT6 (second series), active compounds read low",0.293 (active)
same,normalized growth,"S. cerevisiae deletion strains, locus YLR262C, strain YPT6, active compounds read low",0.285 (active)
same,normalized growth,"S. cerevisiae deletion strains, locus YLR268W, strain sec22, active compounds read low",0.989
same,normalized growth,"S. cerevisiae deletion strains, locus YLR320W, strain mms22, active compounds read low",1.02
same,normalized growth,"S. cerevisiae deletion strains, locus YLR330W, strain CHS5, active compounds read low",1.01
same,normalized growth,"S. cerevisiae deletion strains, locus YLR342W, strain FKS1 (second series), active compounds read low",0.857
same,normalized growth,"S. cerevisiae deletion strains, locus YLR342W, strain FKS1, active compounds read low",1.02
same,normalized growth,"S. cerevisiae deletion strains, locus YLR357W, strain rsc2, active compounds read low",0.968
same,normalized growth,"S. cerevisiae deletion strains, locus YLR370C, strain arc18, active compounds read low",0.927
same,normalized growth,"S. cerevisiae deletion strains, locus YLR371W, strain rom2, active compounds read low",1.01
same,normalized growth,"S. cerevisiae deletion strains, locus YLR384C, strain iki3, active compounds read low",1.03
same,normalized growth,"S. cerevisiae deletion strains, locus YLR418C, strain cdc73, active compounds read low",0.932
same,normalized growth,"S. cerevisiae deletion strains, locus YML016C, strain PPZ1, active compounds read low",1.01
same,normalized growth,"S. cerevisiae deletion strains, locus YML032C, strain rad52, active compounds read low",0.989
same,normalized growth,"S. cerevisiae deletion strains, locus YML120C, strain ndi1, active compounds read low",1.02
same,normalized growth,"S. cerevisiae deletion strains, locus YML124C, strain tub3, active compounds read low",1
same,normalized growth,"S. cerevisiae deletion strains, locus YMR058W, strain fet3, active compounds read low",1.03
same,normalized growth,"S. cerevisiae deletion strains, locus YMR078C, strain ctf18, active compounds read low",1.01
same,normalized growth,"S. cerevisiae deletion strains, locus YMR125W, strain sto1, active compounds read low",0.999
same,normalized growth,"S. cerevisiae deletion strains, locus YMR129W, active compounds read low",1.02
same,normalized growth,"S. cerevisiae deletion strains, locus YMR205C, strain PFK2, active compounds read low",1.02
same,normalized growth,"S. cerevisiae deletion strains, locus YMR223W, strain ubp8, active compounds read low",0.978
same,normalized growth,"S. cerevisiae deletion strains, locus YMR231W, strain pep5, active compounds read low",0.324 (active)
same,normalized growth,"S. cerevisiae deletion strains, locus YMR263W, strain SAP30, active compounds read low",1
same,normalized growth,"S. cerevisiae deletion strains, locus YMR307W, strain GAS1, active compounds read low",0.833
same,normalized growth,"S. cerevisiae deletion strains, locus YNL067W, strain RPL9B, active compounds read low",0.994
same,normalized growth,"S. cerevisiae deletion strains, locus YNL071W, strain lat1, active compounds read low",1.03
same,normalized growth,"S. cerevisiae deletion strains, locus YNL128W, strain TEP1, active compounds read low",1.03
same,normalized growth,"S. cerevisiae deletion strains, locus YNL153C, strain GIM3, active compounds read low",1
same,normalized growth,"S. cerevisiae deletion strains, locus YNL183C, strain NPR1, active compounds read low",0.948
same,normalized growth,"S. cerevisiae deletion strains, locus YNL209W, strain ssb2, active compounds read low",1.01
same,normalized growth,"S. cerevisiae deletion strains, locus YNL233W, strain BNI4, active compounds read low",0.982
same,normalized growth,"S. cerevisiae deletion strains, locus YNL248C, strain rpa49, active compounds read low",1.03
same,normalized growth,"S. cerevisiae deletion strains, locus YNL250W, strain rad50, active compounds read low",0.998
same,normalized growth,"S. cerevisiae deletion strains, locus YNL271C, strain bni1, active compounds read low",0.995
same,normalized growth,"S. cerevisiae deletion strains, locus YNL298W, strain CLA4, active compounds read low",0.967
same,normalized growth,"S. cerevisiae deletion strains, locus YNL307C, strain MCK1, active compounds read low",0.991
same,normalized growth,"S. cerevisiae deletion strains, locus YNL322C, strain KRE1 (second series), active compounds read low",1.06
same,normalized growth,"S. cerevisiae deletion strains, locus YNL322C, strain KRE1, active compounds read low",1.01
same,normalized growth,"S. cerevisiae deletion strains, locus YNR049C, strain mso1, active compounds read low",1.04
same,normalized growth,"S. cerevisiae deletion strains, locus YNR052C, strain pop2, active compounds read low",0.984
same,normalized growth,"S. cerevisiae deletion strains, locus YOL006C, strain TOP1, active compounds read low",0.122 (active)
same,normalized growth,"S. cerevisiae deletion strains, locus YOL012C, strain htz1",0.807
same,normalized growth,"S. cerevisiae deletion strains, locus YOL147C, strain pex11, active compounds read low",1.01
same,normalized growth,"S. cerevisiae deletion strains, locus YOR001W, strain rrp6, active compounds read low",1
same,normalized growth,"S. cerevisiae deletion strains, locus YOR061W, strain CKA2, active compounds read low",1
same,normalized growth,"S. cerevisiae deletion strains, locus YOR069W, strain VPS5, active compounds read low",1
same,normalized growth,"S. cerevisiae deletion strains, locus YOR070C, strain gyp1, active compounds read low",1.03
same,normalized growth,"S. cerevisiae deletion strains, locus YOR080W, strain dia2, active compounds read low",1.05
same,normalized growth,"S. cerevisiae deletion strains, locus YOR083W, strain WHI5, active compounds read low",1.01
same,normalized growth,"S. cerevisiae deletion strains, locus YOR106W, strain vam3, active compounds read low",1.01
same,normalized growth,"S. cerevisiae deletion strains, locus YOR136W, strain idh2, active compounds read low",1
same,normalized growth,"S. cerevisiae deletion strains, locus YOR144C, strain elg1, active compounds read low",1
same,normalized growth,"S. cerevisiae deletion strains, locus YOR184W, strain ser1, active compounds read low",0.987
same,normalized growth,"S. cerevisiae deletion strains, locus YOR231W, strain MKK1, active compounds read low",0.983
same,normalized growth,"S. cerevisiae deletion strains, locus YOR265W, strain rbl2, active compounds read low",1.03
same,normalized growth,"S. cerevisiae deletion strains, locus YOR270C, strain vph1, active compounds read low",0.468 (active)
same,normalized growth,"S. cerevisiae deletion strains, locus YOR290C, strain snf2, active compounds read low",0.973
same,normalized growth,"S. cerevisiae deletion strains, locus YOR316C, strain cot1, active compounds read low",1.01
same,normalized growth,"S. cerevisiae deletion strains, locus YPL051W, strain arl3, active compounds read low",0.7 (active)
same,normalized growth,"S. cerevisiae deletion strains, locus YPL055C, strain LGE1, active compounds read low",0.985
same,normalized growth,"S. cerevisiae deletion strains, locus YPL078C, strain atp4, active compounds read low",1.02
same,normalized growth,"S. cerevisiae deletion strains, locus YPL106C, strain sse1, active compounds read low",0.995
same,normalized growth,"S. cerevisiae deletion strains, locus YPL240C, strain hsp82, active compounds read low",1.03
same,normalized growth,"S. cerevisiae deletion strains, locus YPL241C, strain CIN2, active compounds read low",1.01
same,normalized growth,"S. cerevisiae deletion strains, locus YPL256C, strain CLN2, active compounds read low",0.97
same,normalized growth,"S. cerevisiae deletion strains, locus YPR119W, strain clb2, active compounds read low",1
same,normalized growth,"S. cerevisiae deletion strains, locus YPR141C, strain kar3, active compounds read low",0.997
same,normalized growth,"S. cerevisiae deletion strains, locus YPR163C, strain tif3, active compounds read low",0.953
same,normalized growth,"S. cerevisiae deletion strains, locus YPR167C, strain met16, active compounds read low",1.01
same,normalized growth,"S. cerevisiae deletion strains, strain wtn01, active compounds read low",0.988
same,normalized growth,"S. cerevisiae strains, strain wild type, active compounds read low",1.04
